Experimental data reported in PubChem BioAssay (NCATS).
Records with an inconclusive call do not appear. Calls of active or inactive are those of the source. The call rests on the fitted dose curve; in most records, active means well fitted curve in the direction sought with a large enough effect; inconclusive means small, poorly fitted or top-dose-only effect, or another doubt; inactive means no such curve, though single readings can be large; an effect the other way counts as inactive or inconclusive.

Assays:
[1] = Cellular Toxicity (caspase-3) Mesangial (AID 660); settings: mesangial cells, normalized: DMSO 0%, 100 µM tamoxifen 100%; at 91.7 µM (top of the series);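 further: combined caspase 3 and 7 activity read by Caspase-Glo luminescence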
Method in brief: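 Mesangial cells, 1000/well, 5 h settle at 37 °C; compound 16 h, 37 °C; Caspase-Glo 3/7 reagent 20 min RT; luminescence. Norm.: DMSO = 0%, tamoxifen 100 uM = 100%. AC50, Hill fit.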

[2] = Cellular Toxicity (caspase-3) SK-N-SH (AID 661);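 further: 0% = DMSO basal and 100% = 10 µM staurosporine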
Method in brief: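 Human neuroblastoma SK-N-SH, 1500 cells/well, 5 hr pre-incubation, then compound 16 hr, 37 °C. Caspase-Glo 3/7 reagent, 1 hr RT, luminescence. Norm. to DMSO/10 uM staurosporine; Hill-fit AC50.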

[3] = Cellular Toxicity (caspase-3) H-4-II-E (AID 663); settings: H-4-II-E rat hepatoma, scaled: DMSO 0%, 100 µM tamoxifen 100%; at 92.2 µM (top of the series);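 further: cells exposed to compound for 16 hr before readout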
Method in brief: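 Rat hepatoma H-4-II-E cells (1500/well) plated 5 hr, then exposed to compound titrations for 16 hr at 37 °C. Caspase-Glo 3/7 luminescence read after 20 min at RT; data normalized to DMSO and 100 uM tamoxifen, AC50 from Hill fits.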

[4] = Cellular Toxicity (caspase-3) Hek293 (AID 664); settings: HEK293 caspase-3 activation, DMSO = 0%, 100 µM tamoxifen = 100%; at 92.2 µM (top of the series);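 further: cells exposed to compound for 16 h at 37 °C before readout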
Method in brief: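 Cells plated, 5 hr at 37 °C; compounds added; 16 hr at 37 °C; Caspase-Glo 3/7 reagent, 20 min RT; luminescence read. Activation expressed relative to DMSO and 100 uM tamoxifen, AC50 by Hill model.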

[5] = Cellular Toxicity (caspase-3) N2a (AID 665);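 further: compound exposure lasted 16 h at 37 °C before readout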
Method in brief: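 N2a cells, 1500/well, 5 h settle at 37 °C; cpd 16 h, 37 °C; Caspase-Glo 3/7, 1 h RT; luminescence. Norm: DMSO = 0, 10 uM staurosporine = 100%. AC50, Hill fit.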

[6] = Cellular Toxicity (caspase-3) NIH 3T3 (AID 666);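 further: caspase signal read after 16 h compound exposure; 0% = DMSO basal and 100% = 100 µM tamoxifen stimulation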
Method in brief: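 Luminescence from aminoluciferin released by caspase-3/7 cleavage of a peptide substrate served as read-out. Mouse fibroblast NIH 3T3 cells were exposed to compounds over a concentration range for 16 hours, and AC50 values came from standard Hill modelling.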

[7] = Cellular Toxicity (caspase-3) Renal Proximal Tubule (AID 667); settings: Potency: caspase-3 activation;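 further: cells exposed to compound for 16 hours at 37 °C before detection; 0% = DMSO basal and 100% = 10 µM staurosporine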
Method in brief: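 In qHTS format, rat primary proximal tubule cells seeded at 1000 per well are exposed to compounds for 16 hours at 37 °C. An increase in Caspase-Glo 3/7 luminescence indicates caspase activation.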

[8] = molecular target: Cytochrome P450 3A4 (Homo sapiens) (UniProt P08684); experiment: qHTS Assay for Inhibitors and Substrates of Cytochrome P450 3A4 (AID 884); further: on the % scale 0 is the no-effect control and ±100 the full control effect; nearly all actives have a fitted effect of over 50% in size
Chain of Cytochrome P450 3A4 (Homo sapiens) (P08684 whole entry, looked up): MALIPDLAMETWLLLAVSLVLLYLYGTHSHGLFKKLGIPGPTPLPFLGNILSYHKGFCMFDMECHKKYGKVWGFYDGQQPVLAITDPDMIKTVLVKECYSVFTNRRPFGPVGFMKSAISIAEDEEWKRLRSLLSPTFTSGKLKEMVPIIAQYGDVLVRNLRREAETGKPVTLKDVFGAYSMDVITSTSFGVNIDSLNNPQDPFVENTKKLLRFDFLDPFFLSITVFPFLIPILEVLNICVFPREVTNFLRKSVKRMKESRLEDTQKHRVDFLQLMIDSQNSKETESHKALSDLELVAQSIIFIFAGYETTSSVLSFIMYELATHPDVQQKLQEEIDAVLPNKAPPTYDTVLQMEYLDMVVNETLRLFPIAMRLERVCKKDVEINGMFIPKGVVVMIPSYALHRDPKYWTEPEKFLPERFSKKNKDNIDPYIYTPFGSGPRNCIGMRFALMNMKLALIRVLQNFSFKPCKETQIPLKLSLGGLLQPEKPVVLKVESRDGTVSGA
Method in brief: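 20 nM human CYP3A4 with 25 uM Luciferin-PPXE (at KM) in 200 mM KPO4, preincubated 10 min with compound; NADPH regeneration started a 60 min RT reaction. Luciferin detected by luminescence, normalized to 57 uM ketoconazole as full inhibition.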

[9] = Cell Viability - LYMP2-001 (AID 921);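 further: cells exposed to compound for 24 h at 37 °C; 0% = DMSO only and full inhibition = tetraoctylammonium bromide control wells; nearly all actives have a fitted effect of over 70% in size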
Method in brief: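 qHTS, 1536-well; lymphoblastoid cells, 24 hr compound, 37 C; ATP by CellTiter-Glo, 30 min RT; luminescence; Hill-fit AC50.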

Cc1ccc(C)cc1
inactive: caspase-3 activation [1] -0.809% | outcome [2] | caspase-3 activation [3] 1.14% | caspase-3 activation [4] -2.53% | outcome [5] | outcome [6] | Potency [7] | Potency [8] | Potency [9]

O=[N+]([O-])c1cccc(C(F)(F)F)c1
inactive: caspase-3 activation [1] -1.76% | outcome [2] | caspase-3 activation [3] -0.931% | caspase-3 activation [4] 0.383% | outcome [5] | outcome [6] | Potency [7] | Potency [8] | Potency [9]

Cc1cc(C)cc(O)c1
inactive: caspase-3 activation [1] -0.0828% | outcome [2] | caspase-3 activation [3] -0.413% | caspase-3 activation [4] 0.338% | outcome [5] | outcome [6] | Potency [7] | Potency [8] | Potency [9]

CCCCCCCCC
inactive: caspase-3 activation [1] -0.687% | outcome [2] | caspase-3 activation [3] 0.863% | caspase-3 activation [4] -2.1% | outcome [5] | outcome [6] | Potency [7] | Potency [8] | Potency [9]

NC=O
inactive: caspase-3 activation [1] -0.458% | outcome [2] | caspase-3 activation [3] 0.414% | caspase-3 activation [4] -1.11% | outcome [5] | outcome [6] | Potency [7] | Potency [8] | Potency [9]

CCOCC(=O)O
inactive: caspase-3 activation [1] 1.49% | outcome [2] | caspase-3 activation [3] 0.681% | caspase-3 activation [4] 1% | outcome [5] | outcome [6] | Potency [7] | Potency [8] | Potency [9]

O=C1CCCCC1
inactive: caspase-3 activation [1] 1.1% | outcome [2] | caspase-3 activation [3] 0.476% | caspase-3 activation [4] 0.988% | outcome [5] | outcome [6] | Potency [7] | Potency [8] | Potency [9]

COC(=O)CS
inactive: caspase-3 activation [1] -1.25% | outcome [2] | caspase-3 activation [3] 0.405% | caspase-3 activation [4] -1.02% | outcome [5] | outcome [6] | Potency [7] | Potency [8] | Potency [9]

C=Cc1ccc(C=C)cc1
inactive: caspase-3 activation [1] -0.657% | outcome [2] | caspase-3 activation [3] -0.942% | caspase-3 activation [4] 0.511% | outcome [5] | outcome [6] | Potency [7] | Potency [8] | Potency [9]

CCC1CO1 (centres undefined)
inactive: caspase-3 activation [1] 0.872% | outcome [2] | caspase-3 activation [3] 2.93% | caspase-3 activation [4] -0.425% | outcome [5] | outcome [6] | Potency [7] | Potency [8] | Potency [9]

Cc1ccc(CO)cc1
inactive: caspase-3 activation [1] -1.48% | outcome [2] | caspase-3 activation [3] 0.0936% | caspase-3 activation [4] 0.73% | outcome [5] | outcome [6] | Potency [7] | Potency [8] | Potency [9]

CCC(C)(C)OC
inactive: caspase-3 activation [1] -0.415% | outcome [2] | caspase-3 activation [3] 0.321% | caspase-3 activation [4] -1.93% | outcome [5] | outcome [6] | Potency [7] | Potency [8] | Potency [9]

CC1(N)CCC(C(C)(C)N)CC1 (centres undefined)
inactive: caspase-3 activation [1] -0.66% | outcome [2] | caspase-3 activation [3] 0.688% | caspase-3 activation [4] -1.41% | outcome [5] | outcome [6] | Potency [7] | Potency [8] | Potency [9]

CC(C)(C)c1ccc(OCC2CO2)cc1 (centres undefined)
inactive: caspase-3 activation [1] 1.34% | outcome [2] | caspase-3 activation [3] 0.475% | caspase-3 activation [4] -2.1% | outcome [5] | outcome [6] | Potency [7] | Potency [8] | Potency [9]

C=CC(=O)OCCCC
inactive: caspase-3 activation [1] 0.429% | outcome [2] | caspase-3 activation [3] -0.465% | caspase-3 activation [4] 0.453% | outcome [5] | outcome [6] | Potency [7] | Potency [8] | Potency [9]

Clc1ccccn1
inactive: caspase-3 activation [1] 0.0313% | outcome [2] | caspase-3 activation [3] -0.264% | caspase-3 activation [4] 0.154% | outcome [5] | outcome [6] | Potency [7] | Potency [8] | Potency [9]

CCCCCCO
inactive: caspase-3 activation [1] 0.267% | outcome [2] | caspase-3 activation [3] 0.291% | caspase-3 activation [4] 0.42% | outcome [5] | outcome [6] | Potency [7] | Potency [8] | Potency [9]

O=[N+]([O-])c1cc(C(F)(F)F)ccc1Cl
inactive: caspase-3 activation [1] -0.64% | outcome [2] | caspase-3 activation [3] 0.0893% | caspase-3 activation [4] -0.647% | outcome [5] | outcome [6] | Potency [7] | Potency [8] | Potency [9]

Cc1ccc(C)c(O)c1
inactive: caspase-3 activation [1] 0.131% | outcome [2] | caspase-3 activation [3] 0.256% | caspase-3 activation [4] 0.519% | outcome [5] | outcome [6] | Potency [7] | Potency [8] | Potency [9]

O=[N+]([O-])c1ccccc1CCO
inactive: caspase-3 activation [1] -1.29% | outcome [2] | caspase-3 activation [3] 1.12% | caspase-3 activation [4] -0.925% | outcome [5] | outcome [6] | Potency [7] | Potency [8] | Potency [9]

Nc1ccc([N+](=O)[O-])c(N)c1
inactive: caspase-3 activation [1] -0.0443% | outcome [2] | caspase-3 activation [3] -0.185% | caspase-3 activation [4] -0.316% | outcome [5] | outcome [6] | Potency [7] | Potency [8] | Potency [9]

CCCOCC(C)O (centres undefined)
inactive: caspase-3 activation [1] 0.289% | outcome [2] | caspase-3 activation [3] -0.784% | caspase-3 activation [4] -1.05% | outcome [5] | outcome [6] | Potency [7] | Potency [8] | Potency [9]

CCCCCCC(=O)O
inactive: caspase-3 activation [1] -0.964% | outcome [2] | caspase-3 activation [3] 0.492% | caspase-3 activation [4] 0.189% | outcome [5] | outcome [6] | Potency [7] | Potency [8] | Potency [9]

O=C(O)/C=C/C(=O)O
inactive: caspase-3 activation [1] -0.622% | outcome [2] | caspase-3 activation [3] 1.4% | caspase-3 activation [4] -1.62% | outcome [5] | outcome [6] | Potency [7] | Potency [8] | Potency [9]

C=C(C)C(=O)OCC(C)C
inactive: caspase-3 activation [1] 1.08% | outcome [2] | caspase-3 activation [3] 0.664% | caspase-3 activation [4] -0.498% | outcome [5] | outcome [6] | Potency [7] | Potency [8] | Potency [9]

CC/C(C)=N/O
inactive: caspase-3 activation [1] 0.891% | outcome [2] | caspase-3 activation [3] -0.877% | caspase-3 activation [4] 1.42% | outcome [5] | outcome [6] | Potency [7] | Potency [8] | Potency [9]
